# Bioassay records: PubChem BioAssay, National Center for Advancing Translational Sciences (NCATS)
# A selection: hits, their analogues and other compounds. The true share with any hit is near 2.4%.
# D2 ag-1 – D2 dopamine receptor (human) agonism; HEK293 T-REx D2 cells, calcium flux agonist mode; activation, % at 2 µM; actives 0.53% (n = 340,000); AID 485358;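 active means activation over 3 SD above normal in the single-dose calcium agonist read, cut at about 30% in these data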; further: 0% is about no effect
# Target sequence (P14416 whole entry, looked up): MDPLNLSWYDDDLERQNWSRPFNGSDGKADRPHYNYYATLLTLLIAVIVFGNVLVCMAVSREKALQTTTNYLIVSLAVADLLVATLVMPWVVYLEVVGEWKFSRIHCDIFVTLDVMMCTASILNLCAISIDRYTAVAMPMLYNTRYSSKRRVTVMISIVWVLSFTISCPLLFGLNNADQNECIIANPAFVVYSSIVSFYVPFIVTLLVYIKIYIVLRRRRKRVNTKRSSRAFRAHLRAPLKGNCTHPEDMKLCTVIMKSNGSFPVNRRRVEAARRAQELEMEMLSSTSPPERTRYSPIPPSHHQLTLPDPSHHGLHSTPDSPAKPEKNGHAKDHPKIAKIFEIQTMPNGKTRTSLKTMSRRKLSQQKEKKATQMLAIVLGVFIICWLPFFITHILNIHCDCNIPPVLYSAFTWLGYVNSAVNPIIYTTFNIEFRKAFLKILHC
#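 HEK293 Trex D2 cells, tetracycline-induced, o/n 30 C 5% CO2; no-wash Ca dye, RT 30–90 min; 10-cycle baseline, 23 nl cpd added, kinetic Ca read 180 s; agonist hits = positive Ca response.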
# D2 PAM-1 – positive allosteric modulators of human D2 dopamine receptor | potentiation, % (test concentration not listed) | P14416 | DiscoveRx D2 beta-arrestin cells, luminescence, 90 min; 100% = 57 uM dopamine signal | actives 0.23% (n = 360,000); in the data active means potentiation above about 50%; inconclusive means mostly about 30% to 49%
#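 D2 cells co-treated with compound plus 50 nM dopamine (EC20) for 90 min at 37 deg C to detect potentiation. Beta-arrestin recruitment was read as enzyme-fragment luminescence after 1 h at ambient temperature. Full response was set by 57 uM dopamine.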
# D2 ag-2 – human D2 receptor agonism in beta-arrestin assay; P14416; DiscoveRx PathHunter D2 beta-arrestin, luminescence, 90 min; 100% = 57 uM dopamine signal; activation, % (concentration not given with the values); actives 0.084% (n = 360,000); in the data active means activation above about 40%; inconclusive means between about 15% and that limit
#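 DiscoveRx PathHunter D2 beta-arrestin cells (2,100/well) attached overnight, then compound-stimulated 90 min at 37 C in HBSS/10 mM HEPES/0.1% Tween-20 buffer; beta-galactosidase complementation read by luminescence after 1 h at ambient temperature. Dopamine 57 uM final (EC100) as control.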
# D2 PAM-2 – positive allosteric modulators of human D2 dopamine receptor | P14416 | HEK293 T-REx D2, calcium flux, EC20 dopamine potentiation | potentiation, % at 10 µM | actives 0.34% (n = 340,000) | AID 485347;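 active means potentiation over 3 SD above the plate norm, cut at about 30% in these data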; further: 0% is about no effect
#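 Calcium flux readout, no-wash dye, 1 read/s. Inducible HEK293 Trex D2 line, overnight 30 C. Compound alone 180 s (agonist flags), then EC20 dopamine, another 180 s to score potentiation.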
# D2 antag – antagonists of human D2 dopamine receptor | P14416 | HEK293 TREx D2 cells, calcium flux, dopamine EC80 | inhibition, % at 10 µM | AID 485344 | actives 2% (n = 340,000); in the data active means inhibition above about 30%; inactive means below that, where a call was filed; further: 0% is about no effect
#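 Calcium flux kinetic readout in an inducible HEK293 TREx D2 line plated overnight at 30 C. After 180 s compound exposure, an EC80 dopamine challenge follows with another 180 s kinetic read to detect antagonism.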
# * = called active by the depositor; ? = inconclusive; / = no result shown.
SMILES,D2 ag-1,D2 PAM-1,D2 ag-2,D2 PAM-2,D2 antag
Cc1cccc(N2CCN(CC(O)COc3ccccc3Cl)CC2)c1 (centres undefined),8.8,-53.4,-5.4,-23.9,71.1*
CN(C)c1nc(SCC(=O)Nc2ccccc2)nc(N2CCOCC2)n1,1.2,1.7,-18.2,1.8,31.3*
Cc1cc(/C=N/NC(N)=S)c(O)c(/C=N/NC(N)=S)c1,45.1*,-8.1,-5.6,8.1,-13.7
Cc1ccccc1NC(=O)CSc1nccn1C,-0.7,/,/,-2.8,/
CCCCC(CC)CNC(=O)CCCCCn1c(=O)[nH]c2ccsc2c1=O (centres undefined),-1.0,/,/,13.9,/
COc1ccc(C(=O)c2ccc(N3CCN(C4CC(=O)NC4=O)CC3)cc2)cc1F (centres undefined),-0.1,14.0,-1.2,3.0,34.0*
CC(C)CCSc1nc2c(c(=O)[nH]c(=O)n2C)n1CCCc1ccccc1,-2.2,-0.4,6.3,-7.8,35.3*
C/C(=N\Nc1nccnc1Cl)c1ccc(Br)cc1,0.6,-0.3,4.1,2.6,2.0
CC(C)Cc1nnc(NC(=O)CCC(=O)Nc2ccc(Cl)cc2)s1,-0.1,-16.9,-1.9,-4.4,19.3
COc1cccc(-n2c(SCC(=O)NCc3ccco3)nnc2-c2c[nH]c3ccccc23)c1,-2.1,3.7,1.6,-11.1,48.4*
O=C(COC(=O)c1ccc([N+](=O)[O-])o1)c1ccccc1,0.9,65.5*,7.8,-3.4,5.9
O=C(NCCN1CCN(c2ccccc2)CC1)c1cccn2c(=O)c3ccccc3nc12,6.3,-26.7,-3.8,7.0,18.0
COc1cc(NS(=O)(=O)c2ccc(C)cc2)c2ncccc2c1,0.1,-32.0,-6.5,53.7*,-21.9
Cc1ccc(NC(=O)CSc2nncs2)cc1Cl,3.5,-19.0,-1.8,-19.5,47.8*
COc1ccc(NC(=O)C2CCCN(c3c4c(nc5ncnn35)CCC4)C2)cc1 (centres undefined),0.4,-5.4,-1.7,8.8,-7.3
COCc1nnc(NC(C)=O)s1,0.5,-3.8,-2.1,-8.7,32.4*
CCOc1ccc2c(c1)c(=O)c(C(=O)c1ccccc1)cn2Cc1ccccc1F,/,/,/,13.9,/
CCOc1ccc(CNC(=O)c2ccc(NC(=O)N3CCSc4ncccc43)cc2)cc1OC,0.3,/,/,-3.8,/
NC1=NC2(CCCC2)n2c(nc3ccccc32)N1,-0.2,-8.8,-3.4,1.3,2.2
Cc1csc(NC(=O)C2CCCN(S(=O)(=O)c3ccc(Br)s3)C2)n1 (centres undefined),-0.7,-20.9,-0.9,-9.9,38.2*
COc1ccc(F)cc1C(=O)C1CCCN(Cc2ccc(Sc3nncn3C)o2)C1 (centres undefined),1.1,-3.0,-3.7,-17.6,30.9*
Cc1ccc(C(=O)c2c(C)oc3c2C(=O)C(=O)c2ccccc2-3)cc1,1.1,74.3*,?,1.0,-35.8
Cc1cc(C)n(-c2nc3ccccc3nc2Nc2ccc(Cl)c(Cl)c2)n1,-0.3,/,/,-5.0,/
Cn1c(=O)oc2cc(S(=O)(=O)N3CCC4(CC3)OCCO4)ccc21,1.8,2.1,0.4,-1.1,3.6
Cc1cc(N2CCN(C)CC2)nc2ccc(NC(=S)NCCCN3CCc4ccccc4C3)cc12,0.5,-14.1,-3.1,-29.1,34.1*
SMILES,D2 ag-1,D2 PAM-1,D2 ag-2,D2 PAM-2,D2 antag
CCOC(=O)c1c(NC(=O)Nc2ccc(Cl)cc2)sc(C)c1C,-0.9,-37.0,0.4,-15.5,35.8*
CNC(=O)C1CCC(Cn2c(=O)c3sccc3n(Cc3ccccc3)c2=O)CC1 (centres undefined),-1.1,/,/,8.5,/
CC(C)C(=O)Nc1ccc(N2CCCC2)c(Cl)c1,1.0,-12.1,-1.3,-4.8,13.7
O=C(COc1ccc(S(=O)(=O)N2CCOCC2)cc1Cl)NCc1ccccn1,0.6,0.5,0.9,33.6*,24.7
Cc1ccc(-n2ncc3c(=O)[nH]c(SCC(=O)N4CCOCC4)nc32)cc1,-1.9,12.4,-2.0,9.9,-15.6
OC(COc1cccc2ccccc12)CN1CCCC1 (centres undefined),0.4,-10.5,-1.1,72.6*,-4.8
Cn1c(CN2CCCCC2)c(C#N)c2ccccc21,-0.8,-21.7,-3.9,-22.9,45.6*
C/C(Cn1nnc([N+](=O)[O-])n1)=N\NC(=O)c1ccc(O)cc1O,5.6,58.5*,?,3.4,13.0
O=C(NC1CCCCC1)N1CCc2ccccc2C1,-0.1,-26.3,-4.4,2.0,-2.8
CCOC(=O)C1=C(C)NC(=O)NC1c1cc2c(cc1Br)OCO2 (centres undefined),0.0,-9.1,-2.8,50.5*,-11.1
Cn1c(=O)c(C(=O)COC(=O)c2cc(C(F)(F)F)nc3ccccc23)c(N)n(Cc2ccccc2)c1=O,1.1,/,/,-0.8,5.0
CCOC(=O)c1ccc(NC(=O)N2CCN(Cc3ccccc3)CC2)cc1,-0.6,-8.3,7.6,-0.4,43.6*
COC(=O)C(CC(C)C)N1CCC(=O)c2ccccc2S1(=O)=O (centres undefined),-0.8,-6.8,-0.2,8.2,51.6*
COc1ccc(Cn2c3nc4ccccc4nc3c3c(=O)n(Cc4ccco4)c(C)nc32)cc1,1.1,/,/,-3.7,33.4*
Cc1ccc(SCCNS(C)(=O)=O)cc1,-0.1,-16.1,-1.4,35.9*,-11.7
COc1ccc(-n2nc3c(N4CCCC(C(=O)NCCc5ccc(C)cc5)C4)nnc(C)c3c2C)cc1 (centres undefined),0.5,/,/,-1.9,/
COc1cc(NC(=O)c2cc3c(=O)oc4ccc(C)cc4c3s2)cc(OC)c1OC,0.7,/,/,9.5,/
COc1ccc(-n2nc([N+](=O)[O-])c(=NCc3ccco3)n2O)cc1,-0.3,?,?,6.9,17.5
O=C(NNC(=O)c1ccncc1)Nc1cccc(C(F)(F)F)c1,0.0,-2.6,-0.9,-2.9,3.2
Cc1c(Cl)cccc1NC(=S)NC1CCN(Cc2ccccc2)CC1,1.5,-37.6,0.5,-22.0,85.3*
CN(C)c1nc(SCC(=O)Nc2ccc(Cl)c(Cl)c2)nc(N2CCOCC2)n1,-2.5,-7.2,3.4,/,11.6
Cc1ccnc(NC(NC(=O)C(C)C)(C(F)(F)F)C(F)(F)F)c1,0.5,-9.5,-2.0,3.5,32.5*
O=C(Nc1ccc(S(=O)(=O)N2CCc3ccccc3C2)cc1)C1CCCO1 (centres undefined),0.4,-10.6,-1.7,-15.3,11.4
CCc1ccc(N(C(C)=O)C2C=CS(=O)(=O)C2)cc1 (centres undefined),1.1,-5.3,-1.9,5.1,37.2*
COc1cccc(NC(=O)CSc2nccn2-c2cccc(OC)c2)c1,1.3,-33.7,-3.1,-16.5,-1.5
CCN(C(=O)CSc1nc2n[nH]c(C)c2c(=N)n1-c1cccc(OC)c1)c1cccc(C)c1,0.1,/,/,-10.3,/
COc1ccc(OC)c(NC(=O)Cc2coc3ccc(C(C)C)cc23)c1,5.8,/,/,3.5,/
